Potency, activity change, negative = cytotoxicity and activity, negative = cell killing data for 59 compounds are collected here from PubChem BioAssay (NCATS).

Test [1] concerns PA-1. The test can be described thus: Primary qHTS to identify gynecologic anti-cancer compounds using libraries of approved drugs and bioactive compounds (AID 1345084). Further: nearly all actives have a fitted effect of over 55% in size. As to conditions: Gynecologic cancer cell panel viability, ATPlite luminescence, 48 h; series mostly up to 57.5 µM. In outline: (§1)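 Five-point cytotoxicity, 48 h drug exposure at 37 C, 5% CO2, on cells seeded 16 h beforehand. ATP content read by ATPlite luminescence.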
For orientation: In qHTS, concentration-response curves come from the screen itself.

The subject of test [2] is SKOV3. The test is described as above. As to conditions: Gynecologic cancer cell panel viability, ATPlite luminescence, 48 h; series mostly up to 57.5 µM. In outline:
as §1

Test [3] relates to Tov-21-G. The test is described as above. The following applies: Gynecologic cancer cell panel viability, ATPlite luminescence, 48 h; series mostly up to 57.5 µM. The procedure, abridged:
as §1
In general terms: ATP-based viability assays read luminescence as a measure of living cells.

The subject of test [4] is Tov112D. Described as above. The following applies: Gynecologic cancer cell panel viability, ATPlite luminescence, 48 h; series mostly up to 57.5 µM. In outline: as §1
Test [5] is described as follows: Drug repurposing screens with cells derived from glioblastoma tumor samples (AID 1345199). Further: nearly all actives have a fitted effect of over 40% in size. The following applies: GBM patient neurospheres viability, ATP luminescence, 48 h. The procedure, abridged:
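Four patient lines of CD133+ GBM neurospheres were screened at several concentrations; hits were retested in those lines plus three slower-growing GBM lines, using 48-hour treatment and ATP-based viability.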

Inconclusive results are not listed. Unmarked numbers belong to inactive results. The source made the active and inactive calls. The call rests on the fitted dose curve; in most records, active means well fitted curve in the direction sought with a large enough effect; inconclusive means small, poorly fitted or top-dose-only effect, or another doubt; inactive means no such curve, though single readings can be large; an effect the other way counts as inactive or inconclusive.
On the % scale 0 is the no-effect control and ±100 the full control effect; potency means the concentration at half of the fitted maximal effect.

For the compound `CC(=O)c1cc2ccccc2s1`, the Potency result in test [1], in test [2], in test [3] and in test [4] was “inactive” each time.
As for `COC(=O)c1ccc(NC(C)=O)cc1OC`, the Potency entry in test [1], in test [2], in test [3] and in test [4] was “inactive” each time.
Consider `NS(=O)(=O)c1ccc(N2CCCCS2(=O)=O)cc1`, for which the Potency result in test [1], in test [2], in test [3] and in test [4] was “inactive” throughout.
In the case of `CCN(CC)CC(=O)Nc1c(C)cccc1C(=O)OC`, the Potency entry in test [1], in test [2], in test [3] and in test [4] was “inactive” in each case.
On to `CC(C)NCCCC1(C(N)=O)c2ccccc2-c2ccccc21`, for which the Potency entry in test [1], in test [2], in test [3] and in test [4] was “inactive” each time.
Regarding `COc1ccc2nc(SCc3ncc(C)c(OC)c3C)[nH]c2c1`, the Potency result in test [1], in test [2], in test [3] and in test [4] was “inactive” each time.
On to `COC(=O)/C=C(/C)N`, for which the Potency entry in test [1], in test [2], in test [3] and in test [4] was “inactive” each time.
For the compound `CCOc1ncc(F)c(=O)[nH]1`, the Potency result in test [1], in test [2], in test [3] and in test [4] was “inactive” in each case.
Regarding `Cc1cccc(OCC(O)CNC(C)(C)C)c1C` (stereo not drawn), the Potency entry in test [1], in test [2], in test [3] and in test [4] was “inactive” in each case.
For `COC(=O)c1cc(Cl)c(NC(C)=O)cc1OC`, the Potency entry in test [1], in test [2], in test [3] and in test [4] was “inactive” each time.
Turning to `CC(=O)O[C@@H]1CC2C3CCc4cc(OC(=O)c5ccccc5)ccc4C3CCC2(C)[C@H]1OC(C)=O` (stereo partly drawn), the Potency entry in test [1], in test [2], in test [3] and in test [4] was “inactive” in each case.
Take `NS(=O)(=O)c1cc2c(cc1Cl)CN(C1CCCCC1)C2=O`: the Potency entry in test [1], in test [2], in test [3] and in test [4] was “inactive” each time.
On to `COc1cc2c(cc1OC)CN(C(=O)[C@H](C)N[C@@H](CCc1ccccc1)C(=O)O)[C@H](C(=O)O)C2`, for which the Potency entry in test [1], in test [2], in test [3] and in test [4] was “inactive” throughout.
Consider `Fc1ccc(C(c2ccc(F)cc2)N2CCNCC2)cc1`, for which the Potency entry in test [1], in test [2], in test [3] and in test [4] was “inactive” each time.
With `CC(=O)O[C@H]1CC[C@@]2(C)C(=CC[C@@H]3[C@@H]2CC[C@]2(C)C(C(C)=O)=CC[C@@H]32)C1`, the Potency entry in test [1], in test [2], in test [3] and in test [4] was “inactive” in each case.
As for `CC(C)Cc1ccc(C(C)C(=O)OCc2ccccn2)cc1` (stereo not drawn), the Potency entry in test [1], in test [2], in test [3] and in test [4] was “inactive” each time.
For the compound `COCCc1ccccn1`, the Potency result in test [1], in test [2], in test [3] and in test [4] was “inactive” throughout.
With `Cc1c(F)cc2c(=O)c(C(=O)O)cn3c2c1CCC3C` (stereo not drawn), the Potency entry in test [1], in test [2], in test [3] and in test [4] was “inactive” throughout.
As for `CC(C)CCCC(C)NCCC(C)C` (stereo not drawn), the Potency entry in test [1], in test [2], in test [3] and in test [4] was “inactive” in each case.
Regarding `COC(=O)C1=C(C)NC(C)=C(C(=O)OCCc2ccc(N3CCN(C(c4ccccc4)c4ccccc4)CC3)cc2)C1c1cccc([N+](=O)[O-])c1` (stereo not drawn), the Potency result in test [1], in test [2], in test [3] and in test [4] was “inactive” throughout.
Take `CCOCCn1c(C2CCN(CCc3ccc(C(C)(C)C(=O)O)cc3)CC2)nc2ccccc21`: the Potency result in test [1], in test [2], in test [3] and in test [4] was “inactive” each time.
`CCCCCCCCCCCCCCCCCCN(C)C`: the Potency result in test [1], in test [2], in test [3] and in test [4] was “inactive” throughout.
Consider `COc1cc(S(N)(=O)=O)cc(C(=O)O)c1OC`, for which the Potency result in test [1], in test [2], in test [3] and in test [4] was “inactive” throughout.
With `COC(=O)/C=C\C(=O)OC`, the Potency result in test [1], in test [2], in test [3] and in test [4] was “inactive” each time.
Regarding `Cc1oc(=O)oc1COC(=O)[C@@H]1N2C(=O)[C@@H](NC(=O)[C@H](N)c3ccccc3)[C@H]2SC1(C)C`, the Potency result in test [1], in test [2], in test [3] and in test [4] was “inactive” each time.
As to `COC(=O)c1cc(S(N)(=O)=O)ccc1OC`, the Potency result in test [1], in test [2], in test [3] and in test [4] was “inactive” each time.
For `COCCOCC(OC)OC`, the Potency entry in test [1], in test [2], in test [3] and in test [4] was “inactive” in each case.
Regarding `C/C(=N\O)[C@@H](C)NCC(C)(C)CN[C@H](C)/C(C)=N/O`, the Potency result in test [1], in test [2], in test [3] and in test [4] was “inactive” throughout.
`CC(C)(C)NCC(O)COc1ccccc1OCC1CCCO1` (stereo not drawn): the Potency result in test [1], in test [2], in test [3] and in test [4] was “inactive” throughout.
`c1ccc2c(c1)CCc1ccccc1N2`: the Potency result in test [1], in test [3] and in test [4] was “inactive” throughout. Moreover, in test [2], the Potency was 22.4 µM (active).
Take `CC(C)N(CCC(=O)c1ccc2ccccc2c1)Cc1ccccc1`: the Potency entry in test [1], in test [2], in test [3] and in test [4] was “inactive” in each case.
For `COc1ccc(OC(=O)N(CC(=O)O)Cc2ccc(OCCc3nc(-c4ccccc4)oc3C)cc2)cc1`, the Potency result in test [1], in test [2], in test [3] and in test [4] was “inactive” each time.
With `CCCCCCn1c(=O)c2c(ncn2C)n(C)c1=O`, the Potency result in test [1], in test [2], in test [3] and in test [4] was “inactive” throughout.
Consider `CCN1CCCC1CN` (stereo not drawn), for which the Potency result in test [1], in test [2], in test [3] and in test [4] was “inactive” throughout.
For `CNC(=O)c1cnn(-c2nc(N)c3ncn([C@@H]4O[C@H](CO)[C@@H](O)[C@H]4O)c3n2)c1`, the Potency result in test [1], in test [2], in test [3] and in test [4] was “inactive” throughout.
On to `Cc1oc(-c2ccccc2)nc1CCC(=O)c1ccc(CC2SC(=O)NC2=O)cc1` (stereo not drawn), for which the Potency result in test [1], in test [2], in test [3] and in test [4] was “inactive” each time.
`CCOC(=O)Oc1ccc(CCNC(=O)[C@H](CCSC)NC(C)=O)cc1OC(=O)OCC`: the Potency result in test [1], in test [2], in test [3] and in test [4] was “inactive” in each case.
For `CN(C)CCOC1=Cc2ccccc2Sc2ccc(Cl)cc21`, the Potency entry in test [1], in test [2], in test [3] and in test [4] was “inactive” throughout.
Consider `CN1CC(=O)N2[C@H](c3ccc4c(c3)OCO4)c3[nH]c4ccccc4c3C[C@@H]2C1=O`, for which the Potency result in test [1], in test [2], in test [3] and in test [4] was “inactive” in each case.
Turning to `CC1(C)O[C@@H]2C[C@H]3[C@@H]4CCC5=CC(=O)C=C[C@]5(C)[C@@]4(F)[C@@H](O)C[C@]3(C)[C@]2(C(=O)CO)O1`, the Potency entry in test [1], in test [2], in test [3] and in test [4] was “inactive” throughout.
Turning to `C#CC(C)(CC)OC(=O)c1ccccc1C(=O)O` (stereo not drawn), the Potency result in test [1], in test [2], in test [3] and in test [4] was “inactive” each time.
As for `O=C(O)C1CCC1`, the Potency result in test [1], in test [2], in test [3] and in test [4] was “inactive” in each case.
Consider `CC1(C)O[C@@H]2C[C@H]3[C@@H]4C[C@H](F)C5=CC(=O)C=C[C@]5(C)[C@@]4(F)[C@@H](O)C[C@]3(C)[C@]2(C(=O)CO)O1`, for which the Potency result in test [1], in test [2], in test [3] and in test [4] was “inactive” each time.
Regarding `O=C(OCCN1CCOCC1)c1cccnc1Nc1cccc(C(F)(F)F)c1`, the Potency entry in test [1], in test [2], in test [3] and in test [4] was “inactive” each time.
On to `CN(C)CCN(Cc1ccsc1)c1ccccn1`, for which the Potency entry in test [1], in test [2], in test [3] and in test [4] was “inactive” in each case.
With `CCCc1ncc(C(=O)O)s1`, the Potency entry in test [1], in test [2], in test [3] and in test [4] was “inactive” each time.
On to `Cc1cc(CCCOc2c(C)cc(-c3noc(C(F)(F)F)n3)cc2C)on1`, for which the Potency result in test [1], in test [2], in test [3] and in test [4] was “inactive” in each case.
In the case of `CCN(CC)C(=O)C1CN2CCc3cc(OC)c(OC)cc3C2CC1OC(C)=O` (stereo not drawn), the Potency result in test [1], in test [2], in test [3] and in test [4] was “inactive” each time.
With `COc1ccc(CCC(C)=O)cc1`, the Potency entry in test [1], in test [2], in test [3] and in test [4] was “inactive” throughout.
Consider `CC(C)C(=O)Nc1cccc(C2CN3CCSC3=N2)c1` (stereo not drawn), for which the Potency result in test [1], in test [2], in test [3] and in test [4] was “inactive” in each case.
In the case of `CCOC(=O)c1cc(=O)c2c(OCC(COc3cccc4oc(C(=O)OCC)cc(=O)c34)OC(=O)[C@@H](N)CCCCN)cccc2o1`, the Potency entry in test [1], in test [2], in test [3] and in test [4] was “inactive” throughout.
For the compound `COC(=O)C1=CO[C@@H](O)[C@@H]2C(CO)=CC[C@H]12`, the Potency result in test [1], in test [2], in test [3] and in test [4] was “inactive” each time.
On to `O=C(O)CCCC[P+](c1ccccc1)(c1ccccc1)c1ccccc1`, for which the Potency entry in test [1], in test [2], in test [3] and in test [4] was “inactive” in each case.
For the compound `CO/N=C(\C(=O)O)c1csc(NC(=O)CCl)n1`, the Potency result in test [1], in test [2], in test [3] and in test [4] was “inactive” throughout.
With `CC(=O)OC[C@H]1O[C@@H](OC(C)=O)[C@H](OC(C)=O)[C@@H]1OC(C)=O`, the Potency result in test [1], in test [2], in test [3] and in test [4] was “inactive” throughout.
On to `CCC(=O)Oc1ccc2c(c1)CC[C@@H]1[C@@H]2CC[C@@]2(C)[C@H]1C[C@@H](OC(=O)CC)[C@@H]2OC(=O)CC`, for which the Potency entry in test [1], in test [2], in test [3] and in test [4] was “inactive” each time.
Regarding `N[C@@H](Cn1ccc(=O)c(O)c1)C(=O)O`, the activity change, negative = cytotoxicity is 16.1% [at 6.55 µM] in test [1], 23.2% [at 6.55 µM] in test [2], -4.16% [at 6.55 µM] in test [3] and 12.5% [at 6.55 µM] in test [4].
As to `CC(C)(C)c1cc(C=O)cc(C(C)(C)C)c1O`, the Potency result in test [1], in test [2], in test [3] and in test [4] was “inactive” throughout.
Regarding `O=C1OC2(c3ccccc31)c1cc(I)c(O)c(I)c1Oc1c2cc(I)c(O)c1I`, the Potency entry in test [1], in test [2], in test [3] and in test [4] was “inactive” each time. Moreover, the activity, negative = cell killing in test [5] (at 45.9 µM (top of the series), tumour line B) is -23.6%. The Potency in test [5] (tumour line A) is 11.2 µM (active).
